# Results from ChEMBL document CHEMBL2218924, “A broad activity screen in support of a chemogenomic map for kinase signalling research and drug discovery” (Biochem J, 2013).
# Assays:
# [1] = target: Tyrosine-protein kinase SYK (Homo sapiens) (UniProt P43405); settings: at 10 µM
# [2] = target: T1, Serine/threonine-protein kinase TAO1 (Homo sapiens) (UniProt Q7L7X3); settings: at 1 µM
# T1 sequence (whole entry): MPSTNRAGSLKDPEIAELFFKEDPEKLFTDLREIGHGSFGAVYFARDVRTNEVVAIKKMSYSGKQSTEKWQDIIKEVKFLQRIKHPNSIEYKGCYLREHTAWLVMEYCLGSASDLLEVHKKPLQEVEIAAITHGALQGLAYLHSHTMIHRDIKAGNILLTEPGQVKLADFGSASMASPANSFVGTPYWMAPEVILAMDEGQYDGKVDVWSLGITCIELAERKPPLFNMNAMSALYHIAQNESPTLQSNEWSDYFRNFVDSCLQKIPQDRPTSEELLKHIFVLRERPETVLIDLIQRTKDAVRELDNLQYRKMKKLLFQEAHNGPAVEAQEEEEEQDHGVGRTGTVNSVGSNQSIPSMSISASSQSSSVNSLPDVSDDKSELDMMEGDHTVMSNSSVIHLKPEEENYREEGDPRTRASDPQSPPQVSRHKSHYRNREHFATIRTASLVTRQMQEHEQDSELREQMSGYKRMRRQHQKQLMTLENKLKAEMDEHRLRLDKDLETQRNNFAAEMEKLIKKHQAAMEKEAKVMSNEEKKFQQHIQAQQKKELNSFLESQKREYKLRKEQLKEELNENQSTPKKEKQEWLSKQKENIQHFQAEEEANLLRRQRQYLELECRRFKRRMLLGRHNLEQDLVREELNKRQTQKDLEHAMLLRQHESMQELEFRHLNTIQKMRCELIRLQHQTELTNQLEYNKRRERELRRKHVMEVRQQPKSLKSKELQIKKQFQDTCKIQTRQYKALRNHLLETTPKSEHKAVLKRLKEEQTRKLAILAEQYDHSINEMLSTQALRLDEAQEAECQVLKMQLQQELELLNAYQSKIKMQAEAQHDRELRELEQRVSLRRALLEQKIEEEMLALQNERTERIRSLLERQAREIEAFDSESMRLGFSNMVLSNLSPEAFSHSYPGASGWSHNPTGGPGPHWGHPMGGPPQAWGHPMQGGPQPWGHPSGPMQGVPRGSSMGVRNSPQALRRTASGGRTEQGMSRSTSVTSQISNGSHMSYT
# [3] = target: T1, Serine/threonine-protein kinase TAO1 (Homo sapiens); settings: at 10 µM
# [4] = target: T2, Serine/threonine-protein kinase TAO2 (Homo sapiens) (UniProt Q9UL54); settings: at 1 µM
# T2 sequence (whole entry): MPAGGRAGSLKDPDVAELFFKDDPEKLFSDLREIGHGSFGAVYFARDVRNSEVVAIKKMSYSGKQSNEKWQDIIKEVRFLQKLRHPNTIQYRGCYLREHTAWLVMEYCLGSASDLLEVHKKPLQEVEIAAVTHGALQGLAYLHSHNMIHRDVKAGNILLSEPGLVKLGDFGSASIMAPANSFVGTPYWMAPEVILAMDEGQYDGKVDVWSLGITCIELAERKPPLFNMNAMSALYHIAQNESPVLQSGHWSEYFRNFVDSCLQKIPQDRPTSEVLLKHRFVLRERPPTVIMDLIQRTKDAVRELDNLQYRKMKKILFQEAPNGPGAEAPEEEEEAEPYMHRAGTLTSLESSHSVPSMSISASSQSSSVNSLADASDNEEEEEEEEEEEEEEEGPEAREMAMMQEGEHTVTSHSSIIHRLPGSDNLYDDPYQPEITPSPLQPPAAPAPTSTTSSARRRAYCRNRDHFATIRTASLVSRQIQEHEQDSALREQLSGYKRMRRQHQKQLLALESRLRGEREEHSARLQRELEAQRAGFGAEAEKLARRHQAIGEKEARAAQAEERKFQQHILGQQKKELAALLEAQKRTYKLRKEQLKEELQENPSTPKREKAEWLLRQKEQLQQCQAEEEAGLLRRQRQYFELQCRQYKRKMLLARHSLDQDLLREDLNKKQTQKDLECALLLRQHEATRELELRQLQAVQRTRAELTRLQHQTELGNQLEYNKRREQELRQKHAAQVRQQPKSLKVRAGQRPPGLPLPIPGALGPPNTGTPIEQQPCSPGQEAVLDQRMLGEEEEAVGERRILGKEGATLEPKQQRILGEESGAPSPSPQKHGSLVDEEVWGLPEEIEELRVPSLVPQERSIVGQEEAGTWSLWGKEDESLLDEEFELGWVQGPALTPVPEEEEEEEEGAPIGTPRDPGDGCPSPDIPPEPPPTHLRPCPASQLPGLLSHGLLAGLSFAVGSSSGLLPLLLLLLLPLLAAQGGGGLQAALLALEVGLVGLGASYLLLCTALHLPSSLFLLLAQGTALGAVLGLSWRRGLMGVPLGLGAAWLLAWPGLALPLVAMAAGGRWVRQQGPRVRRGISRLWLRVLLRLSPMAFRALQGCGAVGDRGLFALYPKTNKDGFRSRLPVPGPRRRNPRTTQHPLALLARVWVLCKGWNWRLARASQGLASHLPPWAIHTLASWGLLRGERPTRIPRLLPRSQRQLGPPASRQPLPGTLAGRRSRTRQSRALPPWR
# [5] = target: T3, Serine/threonine-protein kinase TBK1 (Homo sapiens) (UniProt Q9UHD2); settings: at 1 µM
# T3 sequence (whole entry): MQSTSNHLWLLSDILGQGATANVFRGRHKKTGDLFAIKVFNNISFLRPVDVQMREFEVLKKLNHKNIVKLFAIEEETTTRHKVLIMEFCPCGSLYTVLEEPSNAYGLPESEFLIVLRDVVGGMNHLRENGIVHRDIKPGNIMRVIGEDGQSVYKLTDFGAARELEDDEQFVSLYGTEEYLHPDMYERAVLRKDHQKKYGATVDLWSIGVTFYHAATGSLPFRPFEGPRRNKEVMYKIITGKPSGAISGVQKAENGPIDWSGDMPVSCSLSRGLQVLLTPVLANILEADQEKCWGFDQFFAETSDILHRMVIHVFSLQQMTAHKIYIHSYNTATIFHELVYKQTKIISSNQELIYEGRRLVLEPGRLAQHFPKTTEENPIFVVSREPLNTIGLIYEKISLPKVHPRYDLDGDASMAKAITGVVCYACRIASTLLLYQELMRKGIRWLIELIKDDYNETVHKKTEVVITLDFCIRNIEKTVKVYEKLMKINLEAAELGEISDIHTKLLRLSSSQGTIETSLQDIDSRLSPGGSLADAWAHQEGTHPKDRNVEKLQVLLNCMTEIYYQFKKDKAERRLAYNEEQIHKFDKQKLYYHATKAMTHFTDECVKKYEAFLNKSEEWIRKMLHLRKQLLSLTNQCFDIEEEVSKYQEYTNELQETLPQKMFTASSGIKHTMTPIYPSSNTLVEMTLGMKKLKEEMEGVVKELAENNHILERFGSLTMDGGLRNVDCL
# [6] = target: T3, Serine/threonine-protein kinase TBK1 (Homo sapiens); settings: at 10 µM
# [7] = target: T4, Inhibitor of nuclear factor kappa-B kinase subunit alpha (Homo sapiens) (UniProt O15111); settings: at 1 µM
# T4 sequence (whole entry): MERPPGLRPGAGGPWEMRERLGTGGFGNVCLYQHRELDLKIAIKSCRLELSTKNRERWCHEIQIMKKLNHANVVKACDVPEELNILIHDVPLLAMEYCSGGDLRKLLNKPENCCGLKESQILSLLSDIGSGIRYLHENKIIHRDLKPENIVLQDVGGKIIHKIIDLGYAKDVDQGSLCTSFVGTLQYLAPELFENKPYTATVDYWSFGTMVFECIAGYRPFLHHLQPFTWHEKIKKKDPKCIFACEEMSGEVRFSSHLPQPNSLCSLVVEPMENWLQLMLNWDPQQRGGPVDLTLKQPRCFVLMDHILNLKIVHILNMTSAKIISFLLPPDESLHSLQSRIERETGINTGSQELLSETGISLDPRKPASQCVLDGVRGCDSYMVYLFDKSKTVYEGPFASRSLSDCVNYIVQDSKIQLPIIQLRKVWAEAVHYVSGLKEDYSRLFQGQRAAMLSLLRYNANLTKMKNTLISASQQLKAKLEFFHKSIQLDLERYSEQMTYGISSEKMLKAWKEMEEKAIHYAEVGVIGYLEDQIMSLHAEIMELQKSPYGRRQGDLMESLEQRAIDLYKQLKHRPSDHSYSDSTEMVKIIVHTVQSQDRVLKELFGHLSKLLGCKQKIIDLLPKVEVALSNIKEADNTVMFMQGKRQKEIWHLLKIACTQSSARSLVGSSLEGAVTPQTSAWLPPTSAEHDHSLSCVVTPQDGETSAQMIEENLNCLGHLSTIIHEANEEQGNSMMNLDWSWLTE
# [8] = target: T4, Inhibitor of nuclear factor kappa-B kinase subunit alpha (Homo sapiens); settings: at 10 µM
structure (smiles),measurement,setting,value
O=C1Nc2ccc(Br)cc2/C1=C\c1cc2c([nH]1)CCCC2,residual activity,[1],100%
same,residual activity,[2],104%
same,residual activity,[3],98%
same,residual activity,[4],111%
same,residual activity,[5],59%
same,residual activity,[6],65%
same,residual activity,[7],102%
same,residual activity,[8],115%
